# High-throughput results: PubChem, The Scripps Research Institute Molecular Screening Center
# GPR151 ag = activates the human receptor GPR151. activation, % at 11.2 µM. PathHunter beta-arrestin GPR151 cells, luminescence. actives 1% (n = 650,000). AID 1508602. Q8TDV0; in the data active means activation above about 4.9%;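 further: 0% = median of compound wells and 100% = cells with positive control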
# MITF inh = human MITF inhibition, primary screen; O75030; actives 0.91% (n = 650,000); AID 1259374; inhibition, % at 2.6 µM; AlphaScreen MITF homodimerization, bead proximity signal; in the data active means inhibition above about 50%;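 further: 0% = vehicle wells with protein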
# FBW7 activator = human FBW7 E3 ligase activation, primary screen. AID 1259310. Q969H0. actives 0.13% (n = 650,000). normalized activity (activation), % at 26.1 µM. AlphaScreen FBW7–phospho-cyclin E peptide binding, activator screen; in the data active means normalized activity above about 1.9%;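 further: purified mutant Fbw7 with reduced substrate affinity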
# Target sequence (Q969H0 whole entry, looked up): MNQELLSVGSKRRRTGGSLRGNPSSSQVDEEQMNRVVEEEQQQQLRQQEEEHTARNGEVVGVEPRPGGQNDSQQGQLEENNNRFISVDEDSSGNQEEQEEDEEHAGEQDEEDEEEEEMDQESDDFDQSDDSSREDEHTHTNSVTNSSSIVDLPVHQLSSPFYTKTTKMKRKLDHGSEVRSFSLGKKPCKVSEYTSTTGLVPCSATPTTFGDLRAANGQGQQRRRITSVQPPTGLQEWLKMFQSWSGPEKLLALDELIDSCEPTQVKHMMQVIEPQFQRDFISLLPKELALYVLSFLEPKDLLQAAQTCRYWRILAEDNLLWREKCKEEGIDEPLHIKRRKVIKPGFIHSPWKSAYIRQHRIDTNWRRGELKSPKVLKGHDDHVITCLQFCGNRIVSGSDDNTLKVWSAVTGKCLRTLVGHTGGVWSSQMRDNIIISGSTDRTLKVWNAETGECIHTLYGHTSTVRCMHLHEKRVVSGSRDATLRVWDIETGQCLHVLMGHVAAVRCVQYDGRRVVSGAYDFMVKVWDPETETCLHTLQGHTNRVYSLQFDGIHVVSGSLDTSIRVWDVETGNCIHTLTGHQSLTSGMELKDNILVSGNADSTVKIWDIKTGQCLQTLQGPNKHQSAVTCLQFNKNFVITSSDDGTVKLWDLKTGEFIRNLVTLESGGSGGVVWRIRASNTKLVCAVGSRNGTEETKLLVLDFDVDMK
# TEAD-YAP block = TEAD-YAP interaction inhibition; HEK-TIYL cells, TEAD-Gal4/YAP UAS-luciferase luminescence; inhibition, % at 9.12 µM; actives 1.4% (n = 640,000); in the data active means inhibition above about 32%;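 further: 0% = median of test compound wells and 100% = reference inhibitor wells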
# MITF confirm = human MITF inhibition, confirmation. AlphaScreen MITF homodimerization, biotin/His-MITF beads. shares compounds with MITF inh. inhibition, % at 2.6 µM. actives 16% (n = 4,700);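 active means inhibition above a cutoff derived from the DMSO control wells, cut at about 28% in these data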;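 further: 0% = MITF dimer wells with DMSO only; inhibitors lower the bead chemiluminescence by keeping MITF from dimerizing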
# AS interf DR = AlphaScreen optical interference, dose response counter-screen; shares compounds with MITF inh; AlphaScreen optical interference counterscreen, cell-free; IC50, µM; actives 6% (n = 480); AID 1259373; call rule not given here
# AlphaScreen intf2 = optically interferes with AlphaScreen signal; LysRS AlphaScreen counterscreen, signal interference, triplicate; actives 7.6% (n = 4,700); AID 1259376; shares compounds with MITF inh; inhibition, % at 2.6 µM;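 active means inhibition above a cutoff derived from the DMSO control wells, cut at about 30% in these data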
# An asterisk follows results filed as active; . = no result given. Compounds with a hit are over-represented: about 3.4% of the library has one in this group of screens.
SMILES,GPR151 ag,MITF inh,FBW7 activator,TEAD-YAP block,MITF confirm,AlphaScreen intf2,others
CC1CCN(Cc2cc([N+](=O)[O-])c(O)c3ncccc23)CC1,-1,42,-1,-5,.,.,
O=C(O)c1n[nH]c2c1CCCC2,-1,5,0,-8,.,.,
COc1ccc(CN(C)C2CCN(C)CC2)c(C)c1C,0,59*,0,-5,-1,8,
CCS(=O)(=O)N1CCN(CC(=O)NC2CCCCC2)CC1,3,54*,0,0,10,8,
O=C(Nc1nn[nH]n1)C12CC3CC(C1)CC(c1ccccc1)(C3)C2,-2,53*,1,8,10,18,
O=C(CCn1c2c(c3ccccc31)CCCC2)N/N=C/c1cccnc1,3,20,0,7,.,.,
CCN1CCN(S(=O)(=O)c2c(C)c(C)cc(C)c2C)CC1,0,-1,0,1,.,.,
Clc1ccccc1CN1CCN(C2C3CC4CC(C3)CC2C4)CC1 (stereo not given),1,75*,0,3,12,15,
O=C(c1ccccc1)N(CCN(C(=O)c1ccccc1)c1ccccc1)c1ccccc1,1,5,0,-1,.,.,
COc1ccc(OC)c(CN2CCC(N3CCCC(C)C3)CC2)c1 (stereo not given),2,51*,0,1,-6,4,
Cc1ccccc1OCCCCCCn1ccnc1,0,5,0,-1,.,.,
COc1cc(/C=N/Nc2nc(C)cc(C)n2)ccc1OCc1ccccc1,-2,18,0,-2,.,.,
CCCCOc1ccc(C(=O)N/C(=C/c2ccccc2)C(=O)NCC(=O)O)cc1,0,-10,0,-5,.,.,
C=CCNC(=O)Cn1nc(-c2ccccc2OC)ccc1=O,0,72*,0,-3,15,19,
COc1ccc(Br)cc1CN(CCc1ccc2c(c1)OCO2)Cc1cccnc1,-1,52*,0,8,-5,-2,
CCC1C(=O)N=C(SCC(=O)Nc2cccc(C(=O)OC)c2)NC1=O (stereo not given),1,10,0,-2,.,.,
Cc1cc(OCCOCCN2CCNCC2)cc(C)c1Cl,0,64*,0,-5,4,8,
O=C1N[C@H](Cc2ccccc2)C(=O)N2CCN(C(=O)NCc3ccccc3)C[C@H]12,-1,69*,0,7,64*,-6,AS interf DR=>6.5
COC(=O)c1c(NC(=O)c2nc(S(C)(=O)=O)ncc2Cl)sc2c1CCC2,2,4,0,-2,.,.,
CCOC(=O)c1cnc(-n2[nH]c(C)cc2=O)[nH]c1=O,3,84*,0,3,98*,96*,
CC(=O)N1CCC(=NNc2nc3ccccc3[nH]2)CC1,1,82*,0,-26,30*,50*,
NC(=O)NC(c1ccccc1)c1cccc(Cl)c1 (stereo not given),0,17,1,1,.,.,
Cc1ccc(-c2cc(C(=O)Nc3nnc(C)s3)c3ccccc3n2)s1,1,65*,0,7,5,11,
Cc1ccc(C(=O)Nc2ccc([N+](=O)[O-])cn2)o1,-4,80*,0,-32,69*,-9,AS interf DR=>6.5
COc1ccc(C(=O)/C=C/Nc2ccc(O)cc2C)cc1OC,-1,7,0,-14,.,.,
SMILES,GPR151 ag,MITF inh,FBW7 activator,TEAD-YAP block,MITF confirm,AlphaScreen intf2,others
CN(C)c1cccc(Nc2nc(NC3CCN(Cc4ccccc4)CC3)c3ncn(Cc4ccc(C(F)(F)F)cc4)c3n2)c1,2,13,0,-15,.,.,
CCOc1cc(C=O)cc(Cl)c1OCC(=O)OC,2,-16,0,-5,.,.,
Cc1ccc(CSc2ccc(-c3sc(C)nc3C)nn2)cc1,-1,1,0,-7,.,.,
COc1ccc(N2C(=O)C3CCCCC3C2=O)cc1NC(=O)c1ccc(Cl)cc1Cl (stereo not given),0,76*,0,8,8,20,
COc1cccc(C(=O)N2CCN(Cc3ccccc3F)CC2)c1,-1,58*,1,3,13,9,
c1cc(NC2CCCNC2)n2ncc(-c3ccoc3)c2n1 (stereo not given),1,68*,0,-62,11,17,
CN(C)CC(C)(C)CNCC(=O)Nc1ccc2c(c1)OC(F)(F)O2,2,56*,0,3,-11,-2,
CS(=O)(=O)N1CCN(C2CCCC2)CC1,1,21,0,3,.,.,
CCOCCCNCC(=O)N1c2ccc(C)cc2C(C)CC1(C)C (stereo not given),1,56*,0,5,17,9,
COc1ccccc1-n1c(CNC(=O)c2cccs2)nnc1SCC(=O)Nc1cccc(C)c1,-1,13,0,6,.,.,
CCOC(=O)C1CCN(C(=O)COc2ccc(C)cc2)CC1,0,16,0,10,.,.,
Cc1ccc(S(=O)(=O)N2CCN(Cc3ccccc3C(F)(F)F)CC2)cc1,2,67*,0,-38,4,12,
O=[N+]([O-])c1ccc(Cc2nnc(-c3ccc(F)cc3)o2)cc1,0,21,0,-36,.,.,
O=C(O)C1CC(=O)N(c2ccc(Cl)cc2Cl)C1 (stereo not given),0,13,0,8,.,.,
CSc1nsc(NC(=O)Cc2n[nH]c(=O)c3ccccc23)n1,-1,-4,0,-4,.,.,
COc1ccc(-c2nc(N)c3ncn(-c4ccccc4)c3n2)cc1,-1,-6,0,1,.,.,
COC(=O)c1ccccc1OCCCOc1cccc2cccnc12,0,68*,0,-37,4,17,
COc1ccc(CN2CCN(Cc3ccco3)CC2)c(OC)c1OC,-1,55*,0,0,4,0,
CN(C1=C(NCCO)C(=O)c2ccccc2C1=O)c1ccccc1,0,24,0,3,.,.,
Cc1nc(C)n(-c2ccc(Nc3cc(-c4nn(-c5ccc(C#N)cc5)cc4-c4ccccc4)ccn3)cc2)n1,-2,18,1,42*,.,.,
CCCCN1C(=O)C(=O)N(CC(=O)Nc2ccc(C)c(Cl)c2)C1=O,0,66*,0,4,-12,-5,
CCCCCOc1ccccc1C(=O)NCCC(=O)NN,0,2,0,-23,.,.,
COc1cc(OC)c(OC)cc1CN(CCCN(C)C)CCCN(C)C,1,54*,0,2,-10,-3,
COc1cc(CN2CCC(c3nc(-c4ccccc4)no3)CC2)cc(OC)c1,-1,-8,0,-6,.,.,
Cc1ccc(C(=O)N/C(=C/c2ccc([N+](=O)[O-])o2)C(=O)O)cc1,1,70*,0,6,54*,5,AS interf DR=>5.9
CC1CN2C(=O)Cc3c(S(=O)(=O)NCc4cccs4)ccc(c32)S1 (stereo not given),-1,9,0,8,.,.,
